This is part of a sample that, as a whole, favours compounds with a hit. Of some 79,000 tested, about 15% had one in any assay. A number with no mark means an inactive call. The source made the active and inactive calls. No stated cut-off is given here; in the data, active means growth inhibition above about 70%; inactive means the rest.

Test [1] is described as follows: NCI Yeast Anticancer Drug Screen. Data for the rad50 strain (AID 155).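 Further: 0% = growth of vehicle-only cultures of the same strain.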 As to conditions: S. cerevisiae rad50 strain growth inhibition; at 50.0 µM; hits give high values. The essentials:
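Growth of the mutant yeast was measured after compound exposure and referenced to vehicle-treated cultures.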

A short description of test [2]: NCI Yeast Anticancer Drug Screen. Data for the mec2-1 strain (AID 157). As to conditions: S. cerevisiae mec2-1 strain, at 50.0 µM, hits give high values. The essentials: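 Strain: mec2-1 (DNA repair/cell cycle alteration). Compound exposure, then growth measured; inhibition expressed relative to vehicle.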
A short description of test [3]: NCI Yeast Anticancer Drug Screen. Data for the sgs1 mgt1 strain (AID 161).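 Further: 0% = growth of cultures given vehicle only.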 As to conditions: S. cerevisiae sgs1 mgt1 strain, at 50.0 µM, hits give high values. Put shortly: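 Mutant yeast exposed to compound; growth scored against vehicle-only wells.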
A short description of test [4]: NCI Yeast Anticancer Drug Screen. Data for the cln2 rad14 strain (AID 165).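 Further: 0% = growth equal to vehicle treated cultures.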 As to conditions: S. cerevisiae cln2 rad14 strain, at 50.0 µM, hits give high values. Put shortly: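 Compounds are applied to the cln2 rad14 yeast strain, and growth is then compared with that of vehicle-treated cultures to give inhibition.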
Test [5] in a line: NCI Yeast Anticancer Drug Screen. Data for the bub3 strain (AID 167). As to conditions: S. cerevisiae bub3 mutant strain, at 50.0 µM, hits give high values. The essentials: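 Whole-cell yeast assay. The mutant strain was incubated with compounds, and growth inhibition was determined by comparison with vehicle-treated cells.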
Test [6] in a line: NCI Yeast Anticancer Drug Screen. Data for the mlh1 rad18 strain (AID 175). As to conditions: S. cerevisiae mlh1 rad18 strain growth inhibition; at 50.0 µM; hits give high values. Put shortly: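 Read-out is yeast growth inhibition, calculated against vehicle-only controls. The compound was applied to a strain engineered with DNA damage repair alterations.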

On to `ClCCN(CCCl)c1ccc(C=Nc2ccccc2)cc1`, for which the growth inhibition in test [1] is 34.5%; in test [2] it was 21.1%; in test [3], 59.6%; in test [4] it was 12.2%; in test [5], 2%; in test [6], 28.6%.

For the compound `Nc1ccc(N)cc1`, the growth inhibition in test [1] is 10.9%; in test [2] it was 25.8%; in test [3] it was -23.7%; in test [4], -7.4%; in test [5], -5.9%; in test [6], -1%.

As to `ClC12OOC(c3ccccc3)(O1)C(c1ccccc1)c1ccccc12` (stereo unspecified), the growth inhibition in test [1] was 14.2%; in test [2], 24.1%; in test [3], 34.9%; in test [4] it was 51.9%; in test [5], 10.8%; in test [6], 44.5%.

Consider `Cc1ccc(C)c(OP(=O)(Oc2cc(C)ccc2C)Oc2cc(C)ccc2C)c1`, for which the growth inhibition was -29.8% in test [1]; -42.5% in test [2]; -15.6% in test [3]; 8.85% in test [4]; -18% in test [5]; -36.9% in test [6].

For `Oc1ccccc1/C=N/C(O)C(Cl)(Cl)Cl` (stereo unspecified), the growth inhibition in test [1] was 30.2%; in test [2], 31.6%; in test [3] it was 34.9%; in test [4] it was 41.3%; in test [5], 48.1%; in test [6], 30.6%.

Consider `CC(=O)NC1C([Se][As](C)C)OC(COC(C)=O)C(OC(C)=O)C1OC(C)=O` (stereo unspecified), for which the growth inhibition in test [1] was -15.2%; in test [2] it was -20.4%; in test [3] it was 23.6%; in test [4] it was -7.3%; in test [5], -2.95%; in test [6] it was -6.5%.

As for `CCOP(=O)(OCC)C(C#N)Cc1ccccc1OC` (stereo unspecified), the growth inhibition is 20.6% in test [1]; 4.15% in test [2]; 0.2% in test [3]; -18.1% in test [4]; 3.3% in test [5]; 12.7% in test [6].

With `NC(=O)Oc1cc(OC(N)=O)cc(N(CCCl)CCCl)c1`, the growth inhibition in test [1] was 32.8%; in test [2], 34%; in test [3], 36.6%; in test [4], 12%; in test [5] it was 40%; in test [6], 40%.

Take `N=c1nc(N)n2c(N)nc(=N)n12`: the growth inhibition in test [1] is 19.9%; in test [2] it was 12.7%; in test [3], -1.55%; in test [4] it was 4.05%; in test [5], -1.75%; in test [6], 2.45%.

As to `CNC(=O)O/N=C(\CN=[N+]=[N-])C(C)(C)C`, the growth inhibition is 4.6% in test [1]; 3.55% in test [2]; -1.4% in test [3]; 0% in test [4]; -19.6% in test [5]; -20.5% in test [6].

With `C=C[Se](=C(C#N)C#N)c1ccccc1` (stereo unspecified), the growth inhibition in test [1] is -3.35%; in test [2], 28%; in test [3], 5.75%; in test [4], 4.35%; in test [5], -16.4%; in test [6] it was 0.7%.

Regarding `CNC(=O)Oc1ccc(Br)cc1Br`, the growth inhibition in test [1] is 29.4%; in test [2], -0.95%; in test [3] it was -2.6%; in test [4] it was -3.55%; in test [5], 10.9%; in test [6], 2.35%.

On to `CC(=O)N1CN2CN(C1)CN(C(C)=O)C2`, for which the growth inhibition is 0.3% in test [1]; -8.95% in test [2]; -5.3% in test [3]; -26.6% in test [4]; -9.05% in test [5]; -5.85% in test [6].

`CCCCCCCCCCCCCCCCCC(=O)[O][Pb]([CH3])([CH3])[CH3]`: the growth inhibition in test [1] was 0.8%; in test [2], 0.5%; in test [3] it was 18.8%; in test [4], 21.6%; in test [5], 2.8%; in test [6] it was 13.1%.

On to `C1CC[N-]CC1.C1CC[N-]CC1.[Cl][Pt+2]([Cl])([Cl])[Cl]`, for which the growth inhibition in test [1] is 4.65%; in test [2], -10.3%; in test [3], 7.8%; in test [4] it was -48.9%; in test [5], -0.8%; in test [6], -18.8%.

`CC1=CP(=O)(OC(C)C)CC(C)=C1Cl` (stereo unspecified): the growth inhibition in test [1] was 33.7%; in test [2], -6.9%; in test [3], -11.4%; in test [4], -9.55%; in test [5] it was -25.8%; in test [6], 20.8%.

Regarding `Cc1ccc([NH-])c([NH-])c1.[Cl][Pt+2][Cl]`, the growth inhibition in test [1] was 22.1%; in test [2], 0.25%; in test [3], 30.4%; in test [4] it was 12.3%; in test [5], -2.85%; in test [6], 13.7%.

With `CC1(C(=N)N)CCOC1=O` (stereo unspecified), the growth inhibition is 4.4% in test [1]; 18.5% in test [2]; -10.8% in test [3]; 4.5% in test [4]; -1% in test [5]; 7.55% in test [6].

With `COc1ccc(S(=O)(=O)F)cc1NC(=O)CCc1ccc(N2C(N)=NC(N)=NC2(C)C)cc1Cl`, the growth inhibition in test [1] is 79.8% (active); in test [2], 78.5% (active); in test [3] it was 86.8% (active); in test [4], 16.2%; in test [5], 4.7%; in test [6] it was 65.2%.

Regarding `COC(=O)CCCCCCCCCCN(CCCl)CCCl`, the growth inhibition was 39.6% in test [1]; 29.1% in test [2]; 31.9% in test [3]; 26.2% in test [4]; 21% in test [5]; 67% in test [6].

Regarding `O=c1[nH]cc(N=Cc2ccccc2F)c(=O)[nH]1.[Cl][Pt][Cl]`, the growth inhibition in test [1] is 20.6%; in test [2], 6.15%; in test [3], 24.7%; in test [4], 26.9%; in test [5] it was -0.2%; in test [6], 8.95%.

For the origin of these results see PubChem BioAssay (NCI).
